# This is part of a sample that, as a whole, favours compounds with a hit. Of some 83,000 tested, about 20% had one in any assay.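 Compound tested at a single concentration for 48 hours in 96-well plates; a percent growth value below 10 was scored as active.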 Unmarked numbers belong to inactive results. Calls of active or inactive are those of the source.
# Key:
# Assay in all cases: NCI-60 one-dose screen, 48 h (100 = growth as untreated, 0 = no growth, -100 = all killed)
# Conditions in all cases: 10 µM unless noted
# SK-MEL-2 melanoma = test system: SK-MEL-2 melanoma
# EKVX NSCLC = test system: EKVX NSCLC
# SN12C renal = test system: SN12C renal
# UO-31 renal = test system: UO-31 renal
# TK-10 renal = test system: TK-10 renal
# ACHN renal = test system: ACHN renal
# CAKI-1 renal = test system: CAKI-1 renal
# A498 renal = test system: A498 renal
# CCRF-CEM leukemia = test system: CCRF-CEM leukemia
# MOLT-4 leukemia = test system: MOLT-4 leukemia
# SR leukemia = test system: SR leukemia
# RPMI-8226 leukemia = test system: RPMI-8226 leukemia
# OVCAR-8 ovarian = test system: OVCAR-8 ovarian
# OVCAR-5 ovarian = test system: OVCAR-5 ovarian
# OVCAR-4 ovarian = test system: OVCAR-4 ovarian
# SK-OV-3 ovarian = test system: SK-OV-3 ovarian
# IGROV1 ovarian = test system: IGROV1 ovarian
# OVCAR-3 ovarian = test system: OVCAR-3 ovarian
# HS 578T breast = test system: HS 578T breast
# NCI/ADR-RES ovarian = test system: NCI/ADR-RES ovarian
SMILES,growth (SK-MEL-2 melanoma),growth (EKVX NSCLC),growth (SN12C renal),growth (UO-31 renal),growth (TK-10 renal),growth (ACHN renal),growth (CAKI-1 renal),growth (A498 renal),growth (CCRF-CEM leukemia),growth (MOLT-4 leukemia),growth (SR leukemia),growth (RPMI-8226 leukemia),growth (OVCAR-8 ovarian),growth (OVCAR-5 ovarian),growth (OVCAR-4 ovarian),growth (SK-OV-3 ovarian),growth (IGROV1 ovarian),growth (OVCAR-3 ovarian),growth (HS 578T breast),growth (NCI/ADR-RES ovarian)
Cn1cc(-c2nc(N)nnc2-c2c[nH]c3ccc(Br)cc23)c2cc(Br)cnc21,13.1%,30.4%,11.3%,10.4%,47.4%,6.39% (active),-8.15% (active),-14.3% (active),0.493% (active),-2.69% (active),-17.2% (active),-12% (active),1.57% (active),21.8%,32.8%,9.61% (active),14.2%,0.628% (active),30.2%,12.5%
O=C(c1ccccc1)C(c1c[nH]c2ccccc12)c1c[nH]c2ccccc12,71.9%,76.5%,49%,45%,142%,53.5%,31.6%,98.1%,3.87% (active),16.5%,7.54% (active),20.6%,64.4%,76.6%,51.5%,94.2%,56%,57.9%,61%,47.4%
COc1ccc(C(=O)/C=C/c2ccc(OC)c(OCc3ccccc3)c2)cc1OC,55.8%,25.2%,7.92% (active),19.3%,20.5%,21.8%,39.4%,108%,12.9%,8.07% (active),14.4%,7.98% (active),-7.56% (active),31.4%,30.1%,24.7%,22.2%,16.3%,18.7%,-4.74% (active)
COc1ccc(NC(=O)[C@@H](N)Cc2ccccc2)cc1C(=O)Nc1cccc(C2CC(=O)c3c(cc(OC)c(OC)c3OC)O2)c1 (stereo not given in full),77.9%,72.9%,56.4%,33.8%,94.8%,54.2%,54.1%,96.3%,15%,19.5%,14.7%,20.2%,29.1%,101%,54.7%,152%,74.5%,64%,77.6%,39.3%
COc1ccc(/C=C/c2n(Cc3ccc4ccccc4c3)c3ccccc3[n+]2Cc2ccc3ccccc3c2)cc1,-93.7% (active),-82.7% (active),-88.8% (active),-93% (active),-93.7% (active),-100% (active),-100% (active),-79.8% (active),-24.2% (active),-2.71% (active),-34.9% (active),-48.5% (active),-75.2% (active),-98.4% (active),-65% (active),-95.7% (active),-76.2% (active),-82.8% (active),-59.3% (active),-53.4% (active)
COc1cc(C2CC(c3cc(OC)c(OC)c(OC)c3)=NN2c2ccccc2)ccc1OCc1ccc(C)cc1 (stereo not given),88.1%,94.1%,95.1%,84.8%,118%,99.6%,77.8%,102%,106%,91.6%,105%,102%,98%,105%,89.2%,101%,94.2%,101%,94.5%,101%
Cn1cc(NC(=O)c2cc(NC(=O)c3ccc(/C=C/c4ccccc4)cc3)cn2C)cc1C(=O)NCCCN1CCOCC1,99.6%,89.6%,43.4%,61.6%,87.9%,70.7%,55.6%,90.6%,-8.72% (active),-23.6% (active),-22.3% (active),-47.7% (active),15.4%,93.9%,63%,98.4%,58.3%,24.5%,64.6%,90.2%
COc1cc(/C=C/C(=O)c2ccc(C)cc2)ccc1Oc1nc(Nc2ccc(F)cc2)nc(N(C)C)n1,44.9%,60.6%,17.4%,36.2%,77.3%,3.65% (active),35.6%,66.3%,17%,9.34% (active),3.88% (active),-1.89% (active),38%,79.1%,39.4%,79.4%,57.8%,52.4%,41.7%,38.1%
COc1cc2c(c(OC)c1OC)C(=O)CC(c1cccc(NC(=O)[C@@H](N)CC(C)C)c1)O2 (stereo not given in full),99.3%,99.1%,84.4%,78%,115%,103%,80.6%,89.3%,97.6%,96.1%,66.9%,108%,94.9%,112%,102%,109%,107%,97.9%,88.4%,99.8%
O=C(N=Nc1c(O)[nH]c2ccc([N+](=O)[O-])cc12)c1ccc2nc(-c3ccccc3)[nH]c2c1,77%,97.5%,49.5%,84.4%,140%,101%,91.7%,122%,32.7%,43.3%,30.9%,110%,65.1%,107%,45.8%,96.9%,76.9%,-13.2% (active),62.6%,103%
O=[N+]([O-])c1ccc(/C=C/c2nc3ccccc3n3c(=S)[nH]nc23)cc1,86.3%,70.7%,71.1%,47.7%,127%,72.7%,75.2%,91.9%,69.8%,75.5%,71.6%,56.5%,83%,89.1%,82.5%,105%,78.3%,69.9%,75.7%,85.2%
CN(C)c1nc(NCCNS(=O)(=O)c2ccc(C(=O)/C=C/c3ccc(Cl)cc3)cc2)nc(Nc2ccc(F)cc2)n1,-56.5% (active),2.04% (active),-97.7% (active),5.91% (active),-16.9% (active),-24.9% (active),-23.3% (active),9.56% (active),5.38% (active),-12.2% (active),-41.1% (active),-17.6% (active),-73.5% (active),-67% (active),-28.3% (active),26%,-49.6% (active),-94.8% (active),25.8%,-83.5% (active)
CCCS(=O)(=O)N1CCCC(C(=O)Nc2nc3ccc(NC(=O)c4ccc(F)c(OC)c4F)cc3s2)C1 (stereo not given),49.7%,39.7%,65.5%,38.8%,75.3%,46.7%,43.2%,84.3%,14.9%,0.124% (active),16.2%,12.4%,26.6%,86%,32.3%,61.1%,63.3%,48.9%,29.4%,19.9%
NS(=O)(=O)c1ccc(NNC(=O)CCC(=O)c2ccccc2)cc1,107%,103%,92.5%,84%,109%,101%,90.2%,94.2%,75.1%,89.8%,86.8%,105%,101%,112%,99.2%,104%,102%,114%,94.7%,109%
COc1cc2oc(-c3cccc(C(=O)Nc4cccc([N+](=O)[O-])c4)c3)cc(=O)c2c(OC)c1OC,-0.125% (active),41.6%,25.8%,0.82% (active),37.2%,16.2%,8.83% (active),3.68% (active),84.1%,64.6%,55%,68.9%,5.89% (active),83.5%,-6.32% (active),-9.46% (active),22.1%,26.7%,-5.03% (active),-18.2% (active)
